Results taken from PubChem BioAssay AID2315 (National Center for Advancing Translational Sciences (NCATS), 2010).
In all, about 290,000 compounds went through this assay and about 27,000 (9.3%) were called active. Many of the other results were omitted from the sample, so actives are more common in it than they were. A number with no mark means an inactive call. No stated cut-off is given here; in the data, active means inhibition mostly above about 28% (no sharp cut-off); inactive means mostly below about 43%.

assay: A qHTS for Small Molecule Inhibitors of Shiga Toxin; conditions: Vero cells, Shiga toxin protein synthesis inhibition reporter; at 38.7 µM, active compounds read high; further: 0% is about no effect

SMILES	inhibition
Cc1ccc(F)cc1NC(=O)c1ccc2c(c1)OCO2	43.8% (active)
CCOC(=O)c1ccc(-c2ccc(C(=O)Nc3cccnc3)o2)cc1	73.3% (active)
CCCCCOC(=O)NCCOC(=O)Nc1ccc(C(=O)OCC)cc1	-13.5%
CCCc1nn2c(=O)cc(CSCC(=O)Nc3cccc(C)c3)nc2s1	9.11%
Cc1cc(C)cc(N(CC(=O)NC2CCCC2)C(=O)CCC(=O)Nc2nccs2)c1	20.2%
CC(NC(=O)CNC(=O)Cc1cccc2ccccc12)c1ccc(S(N)(=O)=O)cc1 (centres undefined)	-8.32%
O=C(Cc1c(F)cccc1Cl)Nc1ccc(-n2cnnn2)cc1	12.8%
CC(OC(=O)CN1C(=O)COc2ccccc21)C(=O)NCc1ccc(F)cc1 (centres undefined)	-12.1%
COc1ccc(Nc2nc(NCc3ccco3)nc(N/N=C/c3ccccc3Cl)n2)cc1	7.02%
O=C(c1ccccc1)N1CCC(CC2CC(c3ccc(Cl)cc3)=NO2)(C(=O)NCC2CCCCC2)CC1 (centres undefined)	-0.8%
CN(C)CCN(C(=O)C1CCCCC1)c1nc2cc3c(cc2s1)OCO3	-7.68%
O=C(Nc1ccncc1)c1ccc(Cl)c([N+](=O)[O-])c1	-0.478%
O=C(CNC(=O)c1cccnc1)N/N=C/c1cc(Br)c(O)c(Br)c1	-3.98%
O=C(CCc1ccccc1)NNC(=O)COc1ccc(Cl)cc1	-14.5%
COCCN1CCn2c(nc3cc(NS(C)(=O)=O)ccc32)C1	-2.98%
COc1ccc(SCc2noc(C(=O)NCC3CCCO3)c2C(=O)O)cc1 (centres undefined)	-6.14%
CC(=O)NCCC(=O)Nc1nc(C)c(Cc2ccc3c(c2)OCO3)s1	13.3%
COc1ccc(-c2cn3cccnc3n2)cc1	50.1% (active)
Cc1nc2ccccc2c(=O)n1NC(=O)c1ccc(Cl)c([N+](=O)[O-])c1	-9.41%
COc1ccc(C(=O)N/N=c2\oc3ccccc3cc2C(N)=O)cc1	55.8%
COc1cccc(NC(=O)CN(C)CC(=O)Nc2ccc3c(c2)CCC3)c1	-9.55%
O=C(c1ccc(C(F)(F)F)cc1)C1CCCN(C(=O)c2csnn2)C1 (centres undefined)	-1.35%
CC(=O)N1CCSc2ccc(S(=O)(=O)N3CCC(C)CC3)cc21	-12.1%
CC(=O)c1cnc(SCCN2C(=O)c3ccccc3C2=O)nc1C	-12.2%
COc1cc(N2CCCC2)c(OC)cc1/C=C(/C#N)c1cccc(Br)c1	-23.2%

SMILES	inhibition
O=c1c2cc([N+](=O)[O-])ccc2nc2n1CCC2	-7.31%
COc1ccc(/C=C2\CCc3ccccc3C2=O)c(OC)c1OC	77.4% (active)
Cc1noc(C)c1/C=N/Nc1ccc2ccccc2n1	64.2% (active)
Cc1cc(NC(=O)Nc2ccccc2)n(-c2ccccc2)n1	34.6%
COc1ccc(NC(=O)NCc2ccc3c(c2)OCO3)c(OC)c1	-9.62%
O=C(NN=C1CCC(=NNC(=O)c2cccnc2)CC1)c1cccnc1	45.2%
Cc1ccc(C(=O)NCCNC(=O)c2ccccc2)cc1	-8.28%
COc1ccc(CNC(=O)C2CC(c3ccc(C(F)(F)F)cc3)=NO2)cc1 (centres undefined)	-4.35%
O=C(CSc1ccccc1)Nc1ccc(NC(=O)c2ccco2)cc1	38.7%
CCc1ccccc1NC(=O)CSc1nnc(-c2ccncc2)o1	6.43%
COc1ccc(Br)cc1C(=O)NC(=S)Nc1cc(-c2nc3ccccc3[nH]2)ccc1C	0% (active)
Cc1ccc2cccc(OCCCOc3ccccc3CO)c2n1	25.2%
Cn1c(CSCC(=O)Nc2ccccc2)nnc1SCc1ccccc1	18.4%
COc1ccccc1N1CCN(c2ncnc3sc(C)c(-c4ccccc4)c23)CC1	54.8%
CCOc1c2ccc(C(=O)NCc3ccc4c(c3)OCO4)cc2nn1C	9.39%
COc1ccc(Nc2ncnc3ccc(Br)cc23)c(OC)c1	57.7% (active)
COC(=O)c1[nH]c2ccccc2c1NC(=O)CN1CCCc2ccccc21	25.1%
O=C(Nc1cccc(Cl)c1Cl)c1ccccc1NC(=O)C1CC=CCC1C(=O)O (centres undefined)	35.7% (active)
CCN(CC)c1ccc(/C=N/NC(=O)c2cnccn2)c(O)c1	62.2% (active)
COCCNC(=O)C1CCN(C(=O)C2CC(=O)N(c3ccc(C)cc3)C2)CC1 (centres undefined)	-14.7%
O=C(Cn1ncc(N2CCCC2)c(Br)c1=O)c1ccc(Cl)cc1	37.7% (active)
O=C1N/C(=C/c2cccn2-c2ccccc2)C(=O)N1c1cccc(Cl)c1	60.1% (active)
C=CCOc1ccc(/C=C2/C(=O)ON=C2C)cc1OCC	17.5%
CCOc1ccc(CN2CCN(CCCc3ccccc3)C(CCO)C2)cc1 (centres undefined)	1.09%
COc1ccccc1C(=O)Nn1cnnc1	-6.2%

SMILES	inhibition
Cc1[nH]c2c(C(=O)N3CCCC(CCC(=O)NCc4ccccc4F)C3)cccc2c1C (centres undefined)	16.4%
CN1CCN(C(=O)/C(=C\c2ccc3c(c2)OCO3)NC(=O)c2cccs2)CC1	-3.92%
CCOC(=O)CSc1nnc(-c2ccc([N+](=O)[O-])cc2)o1	7.13%
COc1cccc(NC(C)=[N+](C)CCNS(=O)(=O)c2ccc(Cl)cc2)c1	119% (active)
COc1ccc(S(=O)(=O)N2CCN(C(=S)NCC3CCCO3)CC2)cc1OC (centres undefined)	-11.6%
Cc1ccc(OCC(=O)Nc2ccc3oc(=O)ccc3c2)cc1C	-5.7%
CCOc1nc(-c2ccc(OC)cc2)ccc1-c1noc(-c2cc(OC)c(OC)c(OC)c2)n1	11.8%
O=C(NCC(=O)N1CCC2(CC1)NCCc1[nH]cnc12)c1ccc(Br)cc1	-10%
CC(=O)N1CCCc2cc(S(=O)(=O)N3CCCC(C(=O)N4CCN(c5cccc(Cl)c5)CC4)C3)ccc21 (centres undefined)	-12.3%
CCOc1cccc(/C=C/c2ccc3ccccc3n2)c1OC(C)=O	50.8%
COc1ccccc1C(=O)N/C(=C/c1ccc2c(c1)OCO2)C(=O)Nc1cccc(C(=O)O)c1	-9.43%
C=CCn1c(CNC(=O)c2ccco2)nnc1SCC(=O)c1ccc(OC)cc1	-12.2%
COc1ccc(N2CCC(N3CCN(C)C(CCO)C3)CC2)cc1 (centres undefined)	0.592%
COc1ccc(OC)c(CNC(=O)Cn2nc(C)c3c(C)n(-c4ccc(C)cc4)nc3c2=O)c1	26.2%
CC(C)(C)OC(=O)N/N=C/c1cn(-c2ccccc2)nc1-c1cccnc1	-2.23%
CN(C)CCCNC(=O)c1cc(C(=O)Cc2ccc(Cl)cc2)c[nH]1	-5.52%
O=[N+]([O-])c1cccc(C2=NCCS2)c1	8.55%
CC(C)(C)n1nnnc1C(c1ccccc1F)N1CCN(C(=O)c2ccco2)CC1 (centres undefined)	2.73%
COc1ccc(/C=N/N(C)C2=NS(=O)(=O)c3ccccc32)cc1OC	-11.4%
COC(=O)c1nc(NC(=O)c2ccc(F)cc2)n[nH]1	0.673%
CC(C)NC(=O)C(=O)N/N=C/c1ccco1	-4.96%
O=C(CSc1cccc[n+]1[O-])c1ccc(Cl)cc1	5.16%
O=C1CCC/C(=N\NC(=O)NC2CCCCC2)C1	-0.774%
O=C(NCCN1CCOCC1)c1ccc2c(c1)N(Cc1ccc(Cl)cc1)CCS2	-14%
Cc1ccc(NC(=O)Nc2cccnc2)cc1	29% (active)

SMILES	inhibition
O=C(CSc1nnc(-c2ccco2)n1CC1CCCO1)c1ccccc1 (centres undefined)	21.9%
COc1cccc(OC)c1C(=O)Nc1ccc2c(c1)n(C)c(=O)n2C	-1.01%
C/C(=N\NS(=O)(=O)c1ccc(Br)cc1)c1cccs1	-4.11%
O=C(Nc1ccnn1C1CCN(C/C=C/c2ccc(F)cc2)CC1)C1CCCC1	12%
CCc1nccn1CCC(=O)N1CCCC(N2CCN(c3ccccc3F)CC2)C1 (centres undefined)	-3.27%
COC(=O)COc1ccc2c(c1C)O/C(=C\c1ccco1)C2=O	15%
Cc1nc(N2CCOCC2)c2c(C)c(C(=O)Nc3ccc(C(F)(F)F)cc3)sc2n1	-15.2%
O=C(CSc1ncccn1)NCCc1ccccc1	1.16%
Cc1ccc(S(=O)(=O)Oc2ccc(/C=N/NC(=O)c3ccncc3)cc2)cc1	9.5%
COc1ccc(C2=NN(C(C)=O)C(c3ccccc3)C2)cc1 (centres undefined)	26.2% (active)
COCCNc1cc(-c2ccccc2)nc2cc(-c3cccc(F)c3)nn12	13.9%
O=C(NCc1ccco1)c1sc2cccc(F)c2c1Cl	80.8% (active)
Clc1cccc(-c2nc3nc4ccccc4nc3n2Cc2ccco2)c1	75.4% (active)
CCC(C)c1ccc(NC(=S)N2CCCC2)cc1 (centres undefined)	68% (active)
Cc1ccccc1NC(=O)NCc1ccco1	18.7%
Cc1cc(C)c(NC(=O)CN2CCCCCC2)c(C)c1	83.4% (active)
S=C(c1ccc(-c2ccccc2)o1)N1CCCCC1	98.2% (active)
O=C(CN1CCN(S(=O)(=O)c2ccc(F)cc2)CC1)NC1CC1	-30.6%
Cc1ccc(-c2csc(N(Cc3ccco3)C(=O)c3cccs3)n2)cc1	18.8%
CCn1c(SCC(=O)NNC(=O)c2ccc(OC)cc2)nnc1C(C)C	-2.63%
Cc1cc(=O)n2nc(N3CCCC(C(=O)NCc4cccc(Cl)c4)C3)sc2n1 (centres undefined)	10.1%
COc1ccc2c(Cl)c(C(=O)NCc3ccco3)sc2c1	93.2% (active)
Cc1ccc2cc(CCNC(=O)c3c(-c4ccccc4Cl)noc3C)c(=O)[nH]c2c1	-3.3%
COc1ccc(/C=N/Nc2nc3ccccc3o2)cc1OC	101% (active)
